Most compounds without a hit are left out; they make up all but 10% or so of the library.
JMJD2A Tudor: qHTS Assay for Inhibitors of JMJD2A-Tudor Domain; Lysine-specific demethylase 4A (Homo sapiens), O75164; AlphaScreen JMJD2A-Tudor / H3K4me3 peptide binding; Potency, µM (titrated, usually from 114 µM), most hits filed as inhibitors; hit rate 4.4% among 390,000; AID 504339, 2011; note: nearly all actives have a fitted effect of over 50% in size
BAZ2B block: qHTS Assay for Inhibitors of BAZ2B | Potency, µM (highest dose often 114 µM), usual class: inhibitors | Bromodomain adjacent to zinc finger domain protein 2B (Homo sapiens), Q9UIF8 | hit rate 4.4% among 360,000 | AlphaScreen BAZ2B-H3K14Ac peptide displacement; note: nearly all actives have a fitted effect of over 60% in size
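In this displacement format the biotinylated H3(5-23) peptide acetylated at Lys14 serves as ligand at 50 nM, with BAZ2B at 50 nM in PBS pH 7.4 containing 0.01% Tween-20. Donor and acceptor beads are 10 ug/mL final.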
CtBP-E1A blk: qHTS Assay for Inhibitors of the CtBP/E1A Interaction | hit rate 0.49% among 340,000 | CtBP / adenovirus E1A interaction (AlphaScreen) | AID 651724, 2012 | AlphaScreen GST-E1A/His-CtBP binding, 1536-well; stronger effect = lower value | activity change, % (no concentration beside the values); in the data active = activity change below about -65%; inconclusive = mostly about -30% to -63%
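In 5 uL wells, 23 nL compound meets equimolar GST-E1A and His-CtBP (5X stock 125 nM each) for 2 h, 37 °C. Beads (5X, 50 ug/mL) then 1 h, 37 °C, dark.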
HP1b chromo inh: HTS for Inhibitors of HP1-beta Chromodomain Interactions with Methylated Histone Tails; Chromobox protein homolog 1 (Homo sapiens), P83916; AlphaScreen HP1-beta / biotin-H3K9me3 peptide binding; Potency, µM (titrated, usually from 114 µM), actives largely listed as inhibitors; hit rate 0.56% among 390,000; note: nearly all actives have a fitted effect of over 70% in size
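HP1-beta protein (50 nM final) preincubated 30 min at room temperature with biotinylated H3(1-18)K9me3 peptide (50 nM) in PBS pH 7.4, 0.01% Tween-20, then compound added for 30 min. AlphaScreen streptavidin donor/nickel chelate acceptor beads (10 ug/mL final), 30 min dark, luminescence read.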
Six1-Eya2 blk: qHTS Assay for Inhibitors of the Six1/Eya2 Interaction. hit rate 0.56% among 360,000. activity change, % (test concentration not listed). AlphaScreen GST-Six1/His-Eya2 binding, biochemical; stronger effect = lower value. Homeobox protein SIX1 (Homo sapiens) + Protein phosphatase EYA2 (Homo sapiens), …; in the data active = activity change below about -65%; inconclusive = mostly about -30% to -63%
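AlphaScreen luminescence read after one hour at 37 °C in darkness. Pin-transferred compounds met GST-Six1 and His-Eya2 protein (5X stock 250 nM/500 nM) plus glutathione donor and Ni-chelate acceptor beads (5X, 50 ug/mL).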
G9a block: qHTS Assay for Inhibitors of Histone Lysine Methyltransferase G9a | Histone-lysine N-methyltransferase EHMT2 (Homo sapiens), Q96KQ7 | G9a H3K9 monomethylation, AlphaScreen, 2 h | Potency, µM (titrated, usually from 102 µM), usual class: inhibitors | hit rate 8.8% among 350,000 | AID 504332, 2011; note: nearly all actives have a fitted effect of over 75% in size
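Using a bead-based AlphaScreen, monomethylated H3K9 product from 2 h room-temperature reactions (G9a 20 nM, peptide 500 nM, SAM 20 uM) was detected with 0.5 ug/mL rabbit anti-H3K9me1 antibody.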
Numbers stand for hits; - = inactive; ? = inconclusive; . = not tested or not shown; [ ] = dose if it differs, or a comment. Unless noted, calls come from the whole dose curve; as a rule, active = well fitted inhibition curve with a large enough effect; inconclusive = small, poorly fitted or top-dose-only effect; inactive = no such curve, though single readings can be large or run the other way.

SMILES	JMJD2A Tudor	BAZ2B block	CtBP-E1A blk	HP1b chromo inh	Six1-Eya2 blk	G9a block
COc1ccc(NC(=O)N2CCN(c3cc(-c4noc(C)n4)ccc3C)CC2)c(OC)c1	-	-	.	-	.	-
NC(=O)c1ccccc1NC(=S)NC(=O)CCc1ccccc1	79µM	-	-	?	-	4.5µM
O=c1c(-c2ccccc2)nc2cnc(Oc3cccc(Cl)c3)nc2n1C1CC1	.	.	.	.	.	-[0.501 µM]
N#Cc1c(N2CCN(c3ccc([N+](=O)[O-])cc3)CC2)[n+](=O)c2ccc(Cl)cc2n1[O-]	-	.	-	-	-	.
FC(F)(F)c1ccccc1/C=N/n1c(C2CCCCC2)n[nH]c1=S	?	-	.	-	-	8.9µM
Cc1ccc(-c2cc(C(=O)N(C)CC(=O)Nc3ccccc3Br)c3ccccc3n2)o1	?	-	-	-	-	8.9µM
CC1C/C(=N/Nc2nc3ccccc3[nH]2)CC(C)(C)C1 (centres undefined)	?	?	-	-	-	-
Cc1ccc([N+](=O)[O-])cc1S(=O)(=O)N1CCCC1	-	-	-	-	-	?
FC(F)(F)c1ccc(N2CCOCC2)c(NC2=NCCCCC2)c1	-	?	-	-	-	50.1µM
CCCCC(=O)Nc1ccccc1Oc1ccccc1	-	-	.	-	-	-
Cc1occc1-c1nnc(SCCCC(=O)c2ccc(F)cc2)n1C	-	?	-	-	-	50.1µM
O=C(CCc1ccc(S(=O)(=O)N2CCOCC2)cc1)N/N=C/c1ccc(F)cc1F	-	-	-	-	-	-
O=C(O)c1ccc2c(ccc3nn(-c4ccc(/C=C/c5ccc(-n6nc7ccc8cc(C(=O)O)ccc8c7n6)cc5[S+](=O)([O-])[O-])c([S+](=O)([O-])[O-])c4)nc32)c1	18µM	.	.	?	.	.
Cc1cc(C)cc(C(=O)NN2CCN(C)CC2)c1	22µM	-	-	-	-	-[12.7 µM]
Cc1ccc(OCCn2nc3ccccc3n2)c(C)c1	-	-	-	-	-	-
c1ccc2c(-c3nn[nH]n3)cccc2c1	-	-	-	-	-	-
Cc1cccc(NC(=O)CNC(=O)CCc2nc3sc4c(c3c(=O)[nH]2)CCCC4)c1C	40µM	40µM	-	?	-	50µM
Cc1c(Cl)cccc1NC(=O)N1CCC(CN2CCOCC2)CC1	-	-	.	-	.	-
O=C(NNS(=O)(=O)c1ccc(Br)cc1)c1csnn1	?	-	-	-	-	50µM
CCOc1ccc(C(=O)c2nc3c(n2O)CCCC3)cc1	-	-	-	-	-	?
CCc1nnc(N/N=C/c2cc(Br)c(O)cc2O)n1N	79µM	50µM	-91	-	-80	50µM
Cc1ccc(S(=O)(=O)Nc2nc(C)c(C(=O)NNS(=O)(=O)c3ccccc3)s2)cc1	-	-	-	-	-	50µM
COc1ccccc1/C=C/C=N/NC(=O)CN1CCN(S(=O)(=O)c2ccc(C)cc2)CC1	-	-	-	-	-	-
Cc1cc(=O)n(CNC(=O)c2ccccc2)c(=S)[nH]1	56µM	-	-	-	-	-[12.7 µM]
COc1cccc(NC(=O)C(OC(=O)CNC(=O)c2ccccc2)c2ccccc2)c1 (centres undefined)	-	.	.	.	.	.
SMILES	JMJD2A Tudor	BAZ2B block	CtBP-E1A blk	HP1b chromo inh	Six1-Eya2 blk	G9a block
CN1CCN(NC(=O)CSc2ccc(Cl)cc2Cl)CC1	-	-	-	-	-	-
CN(C)c1ccc(C(=O)C(O)c2ccccc2Cl)cc1 (centres undefined)	-	.	-	-	-	.
CCn1c(CNC(C)=O)nnc1SCC(=O)c1ccc(Br)cc1	56µM	-	-	-	-	11µM
O=C1c2ccccc2C(=O)N1c1ccccc1O	-	.	.	.	.	.
CC(=O)NC1=NN(C(C)=O)C2(S1)C(=O)N(C(C)C)c1ccc(C)cc12 (centres undefined)	-	-	-	-	-	50µM
CC(=O)c1cccc(NC(=O)c2nccnc2C(=O)O)c1	20µM	-	-	-	-	?
CC1(C)CC(=O)C=C(NCC(O)c2ccccc2)C1 (centres undefined)	-	-	.	-	-	.
O=C(CN1CCN(S(=O)(=O)c2ccc(Cl)c(Cl)c2)CC1)N1CCCC1	-	-	-	-	-	-
O=C(Nc1nnc(-c2ccncc2)o1)C1CCCCC1	20µM	50µM	-	-	?	?
CCOC(=S)N/C(=N\S(=O)(=O)c1ccc(C)cc1)c1ccccc1	-	-	-	?	-	7.9µM
COc1ccc2c(c1)cc1c(=O)n(CC(=O)NC(C)C)nc(C)n12	-	-	.	-	.	-
COC(=O)c1ccc(NC(=O)CCn2cnnn2)cc1	-	-	.	-	.	-
CCN1CCN(CCOCCOc2ccccc2-c2ccccc2)CC1	.	20µM	.	.	.	7.94µM
CCN1CCN(CCOc2cccc(Oc3ccccc3)c2)CC1	4.5µM	20µM	-	?	-	22µM
COc1ccc(-c2csc(CCN3N=C(C)CC3=O)n2)cc1	?	39.8µM	-	-	-	31.6µM
Cc1[nH]c2ccc(F)cc2c1CCN(Cc1cccnc1)C(=S)NC(C)(C)C	-	-	-	-	-	-
O=c1[nH]c(-c2ccccn2)nc(C(F)(F)F)c1Br	18µM	28µM	-83	-	-76	-
O=C(c1ccc(F)cc1)N1CCN(Cc2ccccc2Br)CC1	25µM	?	-	?	-	10µM
CC(C)(C)c1cn(-c2ccc(Cl)cc2)c(=S)[nH]1	35.5µM	-	-	-	-	2µM
O=C(O)CCc1ccc(-c2ccc(F)cc2)n1CC(=O)O	-	-	-	-	-	44.7µM
COc1cc(/C=C2\SC(=S)N(N3CCOCC3)C2=O)cc(OC)c1OC	-	-	-	-	-	13µM
NC(=O)c1ncn([C@@H]2O[C@H](CNCc3ccc(-c4cc(C(F)(F)F)ccc4Cl)o3)[C@@H](O)[C@H]2O)n1	-	.	-	-	-	.
Nc1ccc(CN2CCCCCC2)cc1	-	-	-	-	-	-

Bioassay records from PubChem BioAssay.
